Source: PubChem
TEAD-YAP inh: TEAD-YAP interaction inhibition, primary screen, TEAD-YAP interaction inhibitor project, luminescence, HEK-TIYL cells | AID 1259422, 2018 | hit rate 1.4% among 640,000 | TEAD-Gal4/YAP UAS-luciferase luminescence | inhibition, % at 9.12 µM; in the data active = inhibition above about 32%;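 also: 0% = median of test compound wells and 100% = reference inhibitor wells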
FBW7 act: FBW7 E3 ligase activators, primary screen, biochemical, AlphaScreen, human | AID 1259310, 2017 | AlphaScreen FBW7–phospho-cyclin E peptide binding, activator screen | hit rate 0.13% among 650,000 | normalized activity (activation), % at 26.1 µM; in the data active = normalized activity above about 1.9%;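 also: purified mutant Fbw7 with reduced substrate affinity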
GPR151 ag: activators of human GPR151, primary screen, cell-based, PathHunter beta-arrestin, luminescence; AID 1508602, 2020; activation, % at 11.2 µM; hit rate 1% among 650,000; PathHunter beta-arrestin GPR151 cells; in the data active = activation above about 4.9%;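 also: 0% = median of compound wells and 100% = cells with positive control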
Target sequence (Q8TDV0 whole entry, looked up): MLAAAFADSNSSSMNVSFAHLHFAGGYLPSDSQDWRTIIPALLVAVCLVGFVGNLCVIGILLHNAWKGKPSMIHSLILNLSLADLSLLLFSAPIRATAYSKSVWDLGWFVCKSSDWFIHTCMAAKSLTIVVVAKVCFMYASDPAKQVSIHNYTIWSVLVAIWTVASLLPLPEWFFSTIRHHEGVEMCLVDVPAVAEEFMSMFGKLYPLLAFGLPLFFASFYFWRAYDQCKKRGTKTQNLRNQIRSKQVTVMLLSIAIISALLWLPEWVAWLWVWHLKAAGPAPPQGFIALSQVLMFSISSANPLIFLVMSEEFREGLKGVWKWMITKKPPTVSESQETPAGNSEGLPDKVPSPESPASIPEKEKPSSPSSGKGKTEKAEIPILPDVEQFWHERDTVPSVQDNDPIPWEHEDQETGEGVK
MITF inh: MITF inhibitors, primary screen, biochemical, AlphaScreen, human. Microphthalmia-associated transcription factor (Homo sapiens), O75030. AlphaScreen MITF homodimerization, bead proximity signal. inhibition, % at 2.6 µM. hit rate 0.91% among 650,000. AID 1259374, 2018; in the data active = inhibition above about 50%;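 also: 0% = vehicle wells with protein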
GPR151 conf act: GPR151 activators, triplicate retest, confirmation, cell-based, PathHunter beta-arrestin, luminescence; shares compounds with GPR151 ag; activation, % at 11.2 µM; 6,700 tested, under 10 active; GPR151 PathHunter beta-arrestin cells, 90 min; % of EA-reagent control over plate median;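 active = mean percent activation across replicates above the confirmation screen cutoff of 4.91%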
GPR119 counter: GPR119 activators in beta-arrestin cells, counter-screen for GPR151 activator project, cell-based, PathHunter beta-arrestin, luminescence, triplicate; shares compounds with GPR151 ag; 90 min; 0 = compound-well median, 100 = enzyme-acceptor control; activation, % at 11.2 µM; hit rate 0.3% among 6,700;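 active = mean percent activation in the counterscreen above 29.09%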;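 also: counterscreen on off-target GPR119 to flag nonselective hits from the GPR151 activator screen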
* marks the source's active call; other numbers are inactive results; / = no result given; ! = a repeat was not active. Only some compounds are listed: those with a hit (about 3.5% of all), similar ones and a draw of the others.

SMILES	TEAD-YAP inh	FBW7 act	GPR151 ag	MITF inh	GPR151 conf act	GPR119 counter
Cc1cc(=O)oc2c(C)c(OCC(=O)N(C)C)ccc12	-7	1	18*	3	0	-3
Clc1ccc2c(c1)CCc1cccnc1C2=C1CCNCC1	-16	0	7.8*!	6	0	11
N#C/C(=C/c1ccc(N2CCOCC2)c([N+](=O)[O-])c1)c1nc2ccccc2[nH]1	-19	0	5.2*	-25	-2	-6
CC(C)Oc1ccc(CN2CCCC(CO)(Cc3ccccc3)C2)cc1CO (stereo not drawn)	2	1	5.0*	10	-1	-7
Cc1ccc(C(=O)Nc2ccc(F)c([N+](=O)[O-])c2)o1	3	0	5.4*	17	0	-7
CCc1ccc(OCCN2CCNCC2)cc1	-4	0	-1	9	/	/
CCc1ccc(-n2nc3cc(C)c(N)cc3n2)cc1	-32	1	-1	8	/	/
COc1ccc(CNC(=O)CCS(=O)(=O)c2cccc3nsnc23)cc1	-4	1	-1	16	/	/
CC(=O)c1cccc(NC(=O)CC2S\C(=N/N=C/C=C/c3ccccc3)NC2=O)c1 (stereo not drawn)	-2	0	9.3*	8	2	12
N#CCCN1CCN(c2ccc(F)cc2[N+](=O)[O-])CC1	9	0	5.3*	13	3	-11
CN(C)CCNc1nc2c(c(=O)[nH]c(=O)n2C)n1Cc1cccc(Br)c1	3	0	1	-4	/	/
O=C(NCCCN1CCOCC1)c1cc(S(=O)(=O)N2CCOCC2)ccc1Sc1ccc(Br)cc1	-8	0	5.6*	-5	-1	5
COc1ccc2[nH]c3c(=O)n(CCCC(=O)Nc4ccccc4)c(=S)[nH]c3c2c1	3	0	7.7*	-1	-1	-7
CC1(C)CC(=O)C2=C(C1)N(c1cccc(C(F)(F)F)c1)C(N)=C(C#N)C2c1ccc2c(c1)OCO2 (stereo not drawn)	0	0	1	4	/	/
CCOC(=O)c1ccc(NC(=O)CSc2nc3c(c(=O)n2CC)SC(C)C3)cc1 (stereo not drawn)	20	0	5.1*	2	1	10
CC1=C(C(=O)N2CCOCC2)C(c2ccc(O)cc2)NC(=S)N1 (stereo not drawn)	7	1	8.8*	5	-1	-9
Cc1c(N2C(=O)CS/C2=N\N=C2/C(=O)Nc3ccccc32)c(=O)n(-c2ccccc2)n1C	-4	0	1	18	/	/
O=C(NCC1CCCO1)C1CCN(C(=O)N2CCOc3ccccc32)CC1 (stereo not drawn)	3	0	9.7*	8	0	-10
CCOc1ccc(/C=N/Nc2snc(SC)c2C#N)cc1	-9	0	1	8	/	/
Cc1nc(-n2nnc(C(=O)N3CCCC3)c2C)sc1C	-37	0	0	-1	/	/
COc1ccccc1C(=O)NCc1nnc(SCC(=O)Nc2nccs2)n1-c1cccc(C)c1	13	0	2	16	/	/
CCOC(=O)c1sc(NC(=O)CSc2nnc(CNC(=O)c3ccccc3F)n2C)c(C(=O)OCC)c1C	2	0	1	1	/	/
O=C(CN(CCc1ccccc1)S(=O)(=O)c1ccc(Br)cc1)N1CCN(c2ccccc2)CC1	4	0	-1	1	/	/
FC(F)(F)c1ccc(Cn2cnc3c(Nc4ccc(N5CCOCC5)cc4)nc(-c4ccccc4)nc32)cc1	0	0	5.2*	15	-1	-12
CCOC(=O)c1sc(NC(=S)NC(=O)c2ccccc2F)nc1C	10	0	-1	-1	/	/
O=C(CC(NCc1ccccc1)C(=O)O)Nc1cc(Cl)ccc1Cl (stereo not drawn)	1	0	7.2*	0	0	14
O=c1/c(=C/c2ccc(Br)cc2)sc2nncn12	-3	0	0	1	/	/
CCc1cc2c(cc3c(=O)n(CC(=O)NCc4ccccc4Br)ncn32)s1	6	0	6.4*	-8	3	11
O=c1c2sc3ccc([N+](=O)[O-])cc3c2[nH]c(=S)n1Cc1ccccn1	2	0	8.8*	6	-1	-8
Oc1c(CN2CCN(c3cccc(C(F)(F)F)c3)CC2)cc(COCc2ccccc2)c2cccnc12	11	-1	-1	1	/	/
